# Sampled rows, rich in hits. Any-hit rate of the full collection: about 3.8%.
# HSF1 inhib: HSF1 inhibition | hit rate 0.77% among 300,000 | activity change, negative = inhibition, % at 7.5 µM (by protocol) | NIH3T3-HGL HSE-luciferase, MG132-induced, luminescence 8 h; active compounds read low;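 active = more than half of replicate wells show activity change below -50%, luminescence cut by over half; inconclusive = some wells, but at most half, below -50%; inactive = no replicate well below -50%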;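 also: luciferase reports HSF-1 transcriptional activity via heat shock element; 0% = median of DMSO wells and -100% = zero luminescence signal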
# Wnt act: activators of Wnt/beta-catenin signaling; Wnt/beta-catenin reporter cell assay, activator, plate reader; hit rate 1.2% among 300,000; activation, % at 9.35 µM; in the data active = activation above about 30%, passing the limit was not always enough; inconclusive = no clear call, values can overlap the other calls;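 also: 0% = neutral control wells and 100% = positive control wells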
# HSF1 activator: increases HSF-1 driven luciferase reporter signal | AID 504408 | activation, % at 9 µM | NIH3T3-HGL HSF-1 luciferase reporter, MG132, 8 h; 100% = twice DMSO control signal | hit rate 1.7% among 300,000;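 active = mean replicate activation of at least 50% with a set share of replicates each reaching 50%; inconclusive = only one of those two conditions met; inactive = mean below 50% and too few replicates reaching it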;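 also: 0% = median of the neutral control wells and 100% = twice that signal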
# MITF act: MITF TRPM1 promoter activation in melanoma cells. SK-MEL-5 TRPM1-promoter luciferase, 24 h; % of positive control, neutral wells = 0. activation, % at 12.5 µM. hit rate 0.75% among 300,000. AID 588334;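 active = mean activation of at least 80% with every replicate also reaching 80%; inconclusive = mean reaches 80% but some replicate falls short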;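 also: 0% = neutral control wells and 100% = parthenolide positive control wells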
# esBAF inh: blocks esBAF chromatin remodeling in mouse ES cells; Bmi1-luciferase knock-in reporter, 24 h; 100% = twice the neutral-well signal; hit rate 2% among 350,000; AID 602393; reporter increase, % at 12.5 µM; in the data active = activation above about 40%; inconclusive = no clear call, values can overlap the other calls;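 also: 0% = median of the plate's neutral control wells and 100% = double that signal; a rise in the Bmi1 reporter signal indicates esBAF inhibition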
# * = called active by the depositor; ? = inconclusive; · = no result given; ! = not confirmed by another sample.
SMILES,HSF1 inhib,Wnt act,HSF1 activator,MITF act,esBAF inh
O=C(Nc1ccc(Cl)cn1)c1ccc2nccnc2c1,4.9,37.0*,26.6,125.7*,·
Cc1ccc(/C=C/C(=O)c2ccc(O)cc2)cc1,20.3,0.1,27.5,72.6,·
O=C(COc1ccc(Br)cc1)OCC(=O)N1CCOCC1,·,0.1,·,4.9,-16.0
COc1ccccc1C1=NN(C(=S)Nc2ccccc2)C(c2ccco2)C1 (stereo unspecified),41.6,·,52.2*,32.3,56.1*
CCOC(=O)C1CCN(C(=O)c2ccc(N(C)S(C)(=O)=O)cc2)CC1,-17.1,·,-19.1,3.3,7.1
Cc1c(C(=O)Nc2cccc(Cl)c2)c2ccccn2c1CCc1ccncc1,-3.7,-2.5,26.8,35.5,·
CC(C)(C)NC(=O)NC(=O)COC(=O)c1c(F)cccc1Cl,20.2,2.9,26.7,63.7,50.2*
Cc1cc(C)c(S(=O)(=O)ON2C(=O)c3ccccc3C2=O)cc1C,42.0,·,62.3*,-32.1,-4.6
Oc1ccccc1C1=NC(c2ccccc2)NC(c2ccccc2)C1 (stereo unspecified),·,1.3,·,·,-1.8
Cc1ccc(/C=N/NC(=O)c2cccc(S(=O)(=O)Nc3ccccc3Cl)c2)o1,9.3,-4.2,66.0*,-10.8,-4.7
Cc1ccc(S(=O)(=O)Nc2ccc3c(c2)CC(=O)N([C@@H](C)CO)C[C@H](C)[C@H](CN(C)Cc2ccc(C(=O)O)cc2)O3)cc1,·,·,·,·,-1.4
COc1ccc(-c2cc(=O)c3c(O)cc(O)cc3o2)cc1,·,63.8*,·,112.4*,25.4
Cc1ccc2nc(-c3ccc(NS(=O)(=O)c4ccc(F)cc4)cc3)sc2c1,4.9,44.4*,20.0,40.2,·
C=CCOc1c(CNc2cccc(C(=O)O)c2)cccc1OCC,3.9,·,12.9,9.1,3.7
CSc1nc(Cc2ccccc2)cc(=O)[nH]1,-64.8*,-7.8,-73.0,-6.3,1.0
NC(=O)c1cc([N+](=O)[O-])ccc1NCc1cccc2ccccc12,·,-3.3,·,5.6,12.7
O=C(Nc1cnn(Cc2ccc(F)cc2)c1)c1cnccn1,1.7,·,4.9,7.2,41.6*
COc1ccc(/C=C/C(=O)Nc2ccccc2C(=O)NCC(c2ccc(OC)cc2)N(C)C)cc1 (stereo unspecified),-59.5*,2.1,-59.7,21.1,22.5
CC(=O)Nc1ccc(NC(=O)CSc2cn(CC(=O)N3CCOCC3)c3ccccc23)cc1,-69.0*,-0.2,-76.3,-0.2,-3.2
Cc1cc(C)nc(Sc2nc(Cl)nc(N(c3ccccc3)c3ccccc3)n2)n1,19.7,-6.4,53.8*,-10.0,2.2
CCNC(=O)[C@@H]1[C@@H](CO)[C@@H]2Cn3c(ccc(-c4ccncc4)c3=O)[C@@H]2N1Cc1ccccc1,·,·,·,·,-0.1
S=C(N=Nc1ccccc1)NNc1ccccc1,-6.1,43.5*,-6.9,32.0,63.3*
CCC(=O)n1nc(-c2ccc(Cl)cc2)nc1SC,8.6,39.5*,15.5,64.2,70.6*
C[C@H]1CN([C@@H](C)CO)C(=O)c2cc(NC(=O)Nc3ccc(C(F)(F)F)cc3)ccc2O[C@@H]1CN(C)C,·,·,·,·,2.3
O=C(/C=C/Nc1ccc([N+](=O)[O-])cc1Br)c1cccc2ccccc12,19.3,48.4*,51.3*,115.4*,·
SMILES,HSF1 inhib,Wnt act,HSF1 activator,MITF act,esBAF inh
C[C@@H]1CCCCO[C@H](CN(C)CC2CCCCC2)[C@H](C)CN([C@@H](C)CO)C(=O)c2cc(NS(=O)(=O)c3cn(C)cn3)ccc2O1,·,·,·,·,3.2
COc1cccc(/C=N/N2CCN(c3ccccc3OC)CC2)c1,2.6,·,0.7,107.6*,?
O=C(Nc1cccc(O)c1)c1noc2c1CCCCC2,-2.5,7.5,-10.2,-32.4,·
Cc1noc(C)c1NC(=O)N(C)C[C@H]1Oc2ccc(NS(=O)(=O)c3ccc(Cl)cc3)cc2CC(=O)N([C@@H](C)CO)C[C@H]1C,·,·,·,·,-4.5
Cc1c(Cl)cccc1NC(=O)c1cc(-c2ccccc2O)n[nH]1,68.6,10.3,86.7*,74.4,49.0*
COc1ccc2oc(C(=O)N3CCN(S(=O)(=O)c4c(C)c(C)cc(C)c4C)CC3)c(C)c2c1,·,-3.3,·,·,51.1*
Cc1ccc2nc(-c3cccc(S(=O)(=O)N(C)C)c3)cn2c1,-5.1,·,15.6,?,82.9*
COc1ccc(CN2C[C@H](O)COC[C@H]3O[C@@H](CC(=O)NCc4ccccc4Cl)CC[C@@H]32)cc1,·,·,·,·,5.8
Cc1noc(C)c1S(=O)(=O)Nc1cccc2c1O[C@H](CN(C)C)[C@H](C)CN([C@H](C)CO)C2=O,·,·,·,·,0.1
COc1ccc(C(=O)C(OC(=O)c2ccccc2)c2ccccc2)cc1 (stereo unspecified),29.5,26.3,12.6,·,84.4*
O=C(Nc1ccc(Br)cn1)c1cccc2ccccc12,6.0,-7.0,-2.1,·,·
COc1ccccc1N1CCN(/N=C/C=C\c2ccco2)CC1,55.0,-3.6,79.9*,65.8,11.0
CCCC#Cc1cnc2c(c1)C(=O)N([C@@H](C)CO)C[C@H](C)[C@@H](CN(C)C(=O)CN1CCOCC1)O2,·,·,·,·,0.1
c1ccc(Nc2nnc(-c3cccc4ccccc34)o2)cc1,16.3,38.0*,40.4,·,·
CN(C)S(=O)(=O)c1cccc(NC(=O)c2cc3ccccc3o2)c1,3.2,·,18.5,·,50.3*
C[C@@H]1CCCCO[C@H](CN(C)C(=O)Cc2ccccc2)[C@@H](C)CN([C@H](C)CO)C(=O)c2cc(NC(=O)c3ccncc3)ccc2O1,·,·,·,·,-2.9
Cc1ccc(NC(=O)c2cc(C)nc3ccccc23)cc1,6.7,0.4,13.8,·,-8.4
CC(NC(=O)c1noc2c1CCCCC2)c1ccccc1 (stereo unspecified),8.2,0.0,-14.7,22.6,44.8*
COc1ccc(OC)c2nc(-c3ccc4c(c3)OCO4)ccc12,27.5,47.5*,53.5*,46.0,-6.4
O=C(Nc1ccc2nc(-c3cccnc3)[nH]c2c1)c1ccccc1F,-63.0*,5.0,-71.6,29.6,·
c1cc(-c2ccc(N3CCOCC3)cc2)n2ccnc2c1,·,26.3,·,·,57.1*
COc1ccc(-c2cc3ccccc3oc2=O)cc1NC(=O)c1ccc([N+](=O)[O-])o1,29.0,·,31.0,-55.1,41.6*
C[C@@H]1CCCCO[C@@H](CN(C)C(=O)Nc2ccccc2)[C@H](C)CN([C@H](C)CO)C(=O)c2cc(NS(=O)(=O)c3cccs3)ccc2O1,·,·,·,·,6.8
O=C(Nc1nc2c(F)cccc2s1)c1ccco1,13.1,43.2*,35.8,59.1,31.2
CCc1cc2cc(C(=O)Nc3ccccc3F)sc2s1,36.3,-1.3,57.0*,52.3,18.2
SMILES,HSF1 inhib,Wnt act,HSF1 activator,MITF act,esBAF inh
S=C(c1ccc(-c2ccccc2Cl)o1)N1CCCCC1,22.4,·,38.0,67.3,·
CCC(C)c1ccc(NC(=S)NCc2cccs2)cc1 (stereo unspecified),1.2,·,3.8,17.0,8.3
CC(C)C#Cc1cnc2c(c1)C(=O)N([C@H](C)CO)C[C@H](C)[C@H](CN(C)C(=O)c1cccnc1)O2,·,·,·,·,-1.4
CO[C@H]1CN(C)C(=O)c2cc(NS(=O)(=O)CC(F)(F)F)ccc2OC[C@@H](C)N(Cc2ccccn2)C[C@H]1C,·,·,·,·,2.9
O=C(Nc1cccc(Cl)c1)N(Cc1nc2ccccc2c(=O)[nH]1)C1CCCC1,17.5,·,54.4*,14.2,5.6
COC(=O)Nc1sc2c(c1C(N)=O)CCC(C)C2 (stereo unspecified),-5.6,0.6,3.5,6.1,·
c1ccc(-c2nc3ccccn3c2-c2ccccc2)cc1,0.0,42.6*,20.0,-3.7,·

# Screens (PubChem BioAssay)
